Laboratory results: article PMC5540273 (PLoS ONE, 2017)

Assays:
Conditions in all cases: concentration: 1 μM, replicates: in singlicate; n = 1
RIPK2 = tested on: RIPK2
RIPK4 = tested on: RIPK4
RIPK5 = tested on: RIPK5
ROCK1 = tested on: ROCK1
ROCK2 = tested on: ROCK2
ROS1 = tested on: ROS1
[1] = tested on: RPS6KA4(Kin.Dom.1-N-terminal)
[2] = tested on: RPS6KA4(Kin.Dom.2-C-terminal)
[3] = tested on: RPS6KA5(Kin.Dom.1-N-terminal)
[4] = tested on: RPS6KA5(Kin.Dom.2-C-terminal)
[5] = tested on: T1, RSK1(Kin.Dom.1-N-terminal)
T1 construct: gene RPS6KA1

[6] = tested on: T2, RSK1(Kin.Dom.2-C-terminal)
T2 construct: gene RPS6KA1

[7] = tested on: T3, RSK2(Kin.Dom.1-N-terminal)
T3 construct: gene RPS6KA3

[8] = tested on: T4, RSK2(Kin.Dom.2-C-terminal)
T4 construct: gene RPS6KA3

[9] = tested on: T5, RSK3(Kin.Dom.1-N-terminal)
T5 construct: gene RPS6KA2

[10] = tested on: T6, RSK3(Kin.Dom.2-C-terminal)
T6 construct: gene RPS6KA2

[11] = tested on: T7, RSK4(Kin.Dom.1-N-terminal)
T7 construct: gene RPS6KA6

[12] = tested on: T8, RSK4(Kin.Dom.2-C-terminal)
T8 construct: gene RPS6KA6

S6K1 = tested on: S6K1
SBK1 = tested on: SBK1
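Further: KINOMEscan kinase panel screen.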

| SMILES | %Inh (RIPK2) [%] | %Inh (RIPK4) [%] | %Inh (RIPK5) [%] | %Inh (ROCK1) [%] | %Inh (ROCK2) [%] | %Inh (ROS1) [%] | %Inh [1] [%] | %Inh [2] [%] | %Inh [3] [%] | %Inh [4] [%] | %Inh [5] [%] | %Inh [6] [%] | %Inh [7] [%] | %Inh [8] [%] | %Inh [9] [%] | %Inh [10] [%] | %Inh [11] [%] | %Inh [12] [%] | %Inh (S6K1) [%] | %Inh (SBK1) [%] |
| --- | --- | --- | --- | --- | --- | --- | --- | --- | --- | --- | --- | --- | --- | --- | --- | --- | --- | --- | --- | --- |
| FC(F)(F)c1ccc(-c2ncn(CCCN3CCOCC3)c2-c2ccncc2)cc1 [SB-217780] | 0 | 61 | 0 | 27 | 0 | 0 | 1 | 11 | 0 | 0 | 11 | 6 | 0 | 28 | 32 | 19 | 1 | 44 | 0 | 13 |
| Nc1n[nH]c2ncc(-c3ccccc3)cc12 [SB-517081] | 18 | 19 | 5 | 14 | 2 | 0 | 7 | 0 | 41 | 25 | 25 | 0 | 10 | 0 | 7 | 0 | 0 | 36 | 8 | 8 |
| COc1ccc(-c2cc3c(C)nc(N)nc3n([C@H]3CC[C@H](OCCO)CC3)c2=O)cn1 | 0 | 0 | 0 | 0 | 0 | 9 | 0 | 0 | 0 | 0 | 0 | 9 | 0 | 0 | 16 | 12 | 0 | 23 | 0 | 0 |
| COc1ccc(-n2cnc3c(N)ncnc32)cc1 [SKF-97236] | 15 | 9 | 10 | 5 | 20 | 0 | 12 | 0 | 15 | 0 | 0 | 0 | 11 | 22 | 9 | 0 | 9 | 36 | 9 | 13 |
| COC(=O)c1c(-c2ccccc2)c2cc(Br)ccc2c(=O)n1Cc1ccc(S(C)(=O)=O)cc1 | 0 | 46 | 20 | 23 | 0 | 0 | 0 | 21 | 24 | 3 | 3 | 14 | 0 | 9 | 14 | 0 | 24 | 6 | 0 | 5 |
| CCC(=O)c1c(-c2ccccc2)c2cc(Cl)ccc2c(=O)n1Cc1cc(S(C)(=O)=O)n(CC(N)=O)n1 | 0 | 0 | 0 | 0 | 0 | 0 | 0 | 0 | 30 | 22 | 0 | 0 | 0 | 0 | 1 | 6 | 0 | 5 | 0 | 0 |
| COc1cc(Nc2ccnc3ccc(C(F)(F)F)cc23)cc(OC)c1OC [GW577382] | 64 | 1 | 0 | 0 | 15 | 9 | 10 | 0 | 6 | 13 | 18 | 0 | 98.3 | 32 | 4 | 20 | 0 | 21 | 1 | 5 |
